# Laboratory results taken from PubChem BioAssay (NCATS).
# Inconclusive results are not listed. The source made the active and inactive calls. The call rests on the fitted dose curve; in most records, active means well fitted activation curve with a large enough effect; inconclusive means small, poorly fitted or top-dose-only effect; inactive means no such curve, though single readings can be large or run the other way.
# Molecular target: Cellular tumor antigen p53 (Homo sapiens) (UniProt P04637)
# Sequence (P04637 whole entry, looked up): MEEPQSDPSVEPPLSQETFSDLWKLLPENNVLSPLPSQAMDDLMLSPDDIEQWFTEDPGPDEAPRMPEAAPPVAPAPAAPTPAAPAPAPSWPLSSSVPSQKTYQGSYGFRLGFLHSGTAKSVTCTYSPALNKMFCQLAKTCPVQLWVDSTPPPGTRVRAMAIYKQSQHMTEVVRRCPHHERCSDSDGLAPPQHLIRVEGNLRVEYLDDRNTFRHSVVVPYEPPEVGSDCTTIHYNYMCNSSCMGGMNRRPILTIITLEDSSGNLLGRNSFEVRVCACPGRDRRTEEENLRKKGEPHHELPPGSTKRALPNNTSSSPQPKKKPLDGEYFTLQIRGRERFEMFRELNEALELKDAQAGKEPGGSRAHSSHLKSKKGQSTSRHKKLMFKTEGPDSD
# Assay: Primary qHTS for small molecule compounds that upregulate eGFP-tagged delta133p53alpha (in N-terminal) cells. (AID 2060322); further: nearly all actives have a fitted effect of over 75% in size;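 on activation: cells pre-induced with doxycycline then dosed without doxycycline; series mostly up to about 56 µM; 0% = DMSO vehicle and 100% = reference activator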
# Conditions: NCI-H358 eGFP-delta133p53alpha fluorescence, 24 h; activation: hits give high values
# In short: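 NCI-H358 cells pre-induced 24 h with 10 ng/ml doxycycline for eGFP-delta133p53alpha, plated dox-free and exposed 24 h at 37C to titrated compounds. Fixed, Hoechst-stained; gated GFP peak intensity by laser scanning cytometry, normalized to DMSO (0%) and 57.5 uM 5-azacytidine (100%).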
# Potency means the concentration at half of the fitted maximal effect.
SMILES,activation,Potency
N=C(N)N,7.34% (inactive),
O=C(O)C(S)C(S)C(=O)O (stereo not given),-37.9% (inactive),
CCN(CC)CCOc1ccc(C(O)(Cc2ccc(Cl)cc2)c2ccc(C)cc2)cc1 (stereo not given),-6.69% (inactive),
CN/C(=C\[N+](=O)[O-])NCCSCc1csc(CN(C)C)n1,-0.837% (inactive),
CC(=C(CCOC(=O)C(C)C)SSC(CCOC(=O)C(C)C)=C(C)N(C=O)Cc1cnc(C)nc1N)N(C=O)Cc1cnc(C)nc1N,-4.18% (inactive),
CCC1(c2cnc[nH]2)Cc2ccccc2C1,-7.53% (inactive),
c1ccc2occc2c1,-5.08% (inactive),
CC(=O)OCC(=O)[C@@]1(OC(C)=O)[C@@H](C)C[C@H]2[C@@H]3C[C@H](F)C4=CC(=O)C=C[C@]4(C)[C@@]3(F)[C@@H](O)C[C@@]21C,5.08% (inactive),
Nc1ccc(C(=O)N2CC3CC(CN(Cc4ccccc4)C3)C2)cc1,-6.21% (inactive),
CCN1CC(CCN2CCOCC2)C(c2ccccc2)(c2ccccc2)C1=O (stereo not given),5.08% (inactive),
C[C@@H]1[C@H](C)CC[C@]2(C(=O)O)CC[C@]3(C)C(=CC[C@@H]4[C@@]5(C)CC[C@H](O)C(C)(C)[C@H]5CC[C@]43C)[C@@H]12,-12.8% (inactive),
CC[C@]1(O)C[C@H]2CN(CCC3=c4ccccc4=N[C]3[C@@](C(=O)OC)(c3cc4c(cc3OC)N(C)[C@H]3[C@@](O)(C(N)=O)[C@H](O)[C@]5(CC)C=CCN6CC[C@]43[C@@H]65)C2)C1,31.2% (inactive),
C[C@H]1[C@H](NC(=O)/C(=N/OC(C)(C)C(=O)O)c2csc(N)n2)C(=O)N1S(=O)(=O)O (stereo in doubt),5.08% (inactive),
CCCCOC(=O)c1ccc(N)cc1,19.8% (inactive),
COC(=O)c1nc(Cl)c(Cl)nc1N,,27.6 µM (active)
O=C(O)Cn1c(=O)n(Cc2ccc(Br)cc2F)c(=O)c2ccc(Cl)cc21,-5.08% (inactive),
Oc1ccccc1-c1nnco1,-23.2% (inactive),
C#C[C@]1(O)CC[C@@H]2[C@@H]3CCc4cc(O)ccc4[C@H]3CC[C@@]21C,18.7% (inactive),
COc1cc(C=O)ccc1O,5.02% (inactive),
CC(COc1ccccc1)NC(C)C(O)c1ccc(O)cc1 (stereo not given),18.6% (inactive),

SMILES,activation,Potency
CC[C@@H](CO)NCCN[C@@H](CC)CO,-10% (inactive),
O=C(O)Cc1csc(-c2ccc(Cl)cc2)n1,15.3% (inactive),
CC1(C)OC[C@@H](COC(=O)CCc2ccc(OC[C@@H](O)CNCCNC(=O)N3CCOCC3)cc2)O1,10% (inactive),
COc1ccc(C(Cl)=C(c2ccc(OC)cc2)c2ccc(OC)cc2)cc1,-1.67% (inactive),
NNc1nnc(NN)c2ccccc12,-35.1% (inactive),
COc1cc(NS(=O)(=O)c2ccc(N)cc2)nc(OC)n1,-0.195% (inactive),
COc1cc(C(=O)NCCCCCC(=O)O)cc(OC)c1OC,-9.6% (inactive),
C[C@H](NC(=O)C(C#N)=Cc1cccc(Br)n1)c1ccccc1,11.9% (inactive),
CC(C)NC[C@@H](O)COc1ccc(CC(N)=O)cc1,-20.9% (inactive),
Nc1cccc2c(N)cccc12,,28.2 µM (active)
N=C1N=C(N)c2cc3ccccc3cc21,,35.5 µM (active)
Nc1ccn([C@@H]2O[C@H](CO)[C@H](O)C2(F)F)c(=O)n1,10.5% (inactive),
C=C1[C@H](n2cnc3c(=O)[nH]c(N)nc32)C[C@H](O)[C@H]1CO,-20.5% (inactive),
CC12CCC(CC1)C(C)(C)O2,-0.565% (inactive),
CC(C)OC(=O)c1cc2c(OCC(O)CNC(C)(C)C)cccc2[nH]1 (stereo not given),20.9% (inactive),
CCc1ccc(C=C2SC(=S)NC2=O)cc1,32.5% (inactive),
CC(C)(C)c1[nH]cnc1C=c1[nH]c(=O)c(=Cc2ccccc2)[nH]c1=O,-1.26% (inactive),
O=C(CN1CCN(Cc2ccc3c(c2)OCO3)CC1)N1c2ccccc2Sc2ccccc21,1.69% (inactive),
N=C1SC(=Cc2ccc(-c3ccc4c(c3)C(=O)NC4=O)o2)C(=O)N1c1ccc(Br)cc1,54.1% (inactive),
NCC[C@H](O)C(=O)N[C@@H]1C[C@H](N)[C@@H](O[C@H]2O[C@H](CN)[C@@H](O)[C@H](O)[C@@H]2O)[C@H](O)[C@@H]1O[C@H]1O[C@H](CO)[C@@H](O)[C@H](N)[C@@H]1O,-2.51% (inactive),
